Assay [1] can be described thus: TOX21_p53_BLA_p2_viability: Viability Assessment in the Tox21 HCT-116 p53 Agonism Beta-lactamase Assay, Phase 2 (AID 2283591).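 Note: compound exposure lasted 16 h at 37 °C; actives lower the ATP signal meaning cytotoxicity.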 In outline: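 HCT-116 p53-bla cells (4000/well) rested 5 h at 37C, then received compounds in DMSO (217-fold dilution) for 16 h at 37C, 5% CO2. After the CCF4 read, CellTiter-Glo was added; ATP luminescence was read after 30 min at room temperature.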

Assay [2] deals with Cellular tumor antigen p53 (Homo sapiens) (UniProt P04637). Briefly: TOX21_p53_BLA_p2_ratio: Tox21 HCT-116 p53 Agonism Beta-lactamase Assay, Ratio, Phase 2 (AID 2283592). Put shortly: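 Ratio endpoint: beta-lactamase cleavage of CCF4-AM, blue (460 nm) over green (530 nm). HCT116 reporter line; 16 h treatment, 37C; substrate 2 h RT.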
The nature of assay [3]: TOX21_p53_BLA_p3_viability: Viability Assessment in the Tox21 HCT-116 p53 Agonism Beta-lactamase Assay, Phase 3 (AID 2283593).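 Note: cells exposed to compound for 16 h before reading.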 In outline: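 HCT-116 cells (4000/well) rested 5 h at 37C, then got DMSO compounds by pin tool (217-fold dilution) for 16 h at 37C, 5% CO2. After the bla read, CellTiter-Glo was added and luminescence read at 30 min, room temperature.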
Assay [4] has as its target Cellular tumor antigen p53 (Homo sapiens) (UniProt P04637). The assay is described as follows: TOX21_p53_BLA_p3_ratio: Tox21 HCT-116 p53 Agonism Beta-lactamase Assay, Ratio, Phase 3 (AID 2283596). Put shortly: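 Cells were seeded at 4000/well, rested 5 h at 37C, then dosed with DMSO compound solutions (217-fold dilution) for 16 h. CCF4-AM substrate was loaded for 2 h at room temperature, and the 460/530 nm emission ratio was fitted for gain of signal versus DMSO.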

Assay [5] can be described thus: TOX21_p53_BLA_p4_viability: Viability Assessment in the Tox21 HCT-116 p53 Agonism Beta-lactamase Assay, Phase 4 (AID 2283597).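 Note: hits lower the luminescence signal meaning cytotoxicity.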 In outline: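 Cytotoxicity was inferred from loss of CellTiter-Glo luminescence. HCT116 cells had been dosed with compounds after 5 h plating, incubated 16 h at 37C and 5% CO2, and exposed to the CCF4-AM substrate for 2 h.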
For assay [6], the target named is Cellular tumor antigen p53 (Homo sapiens) (UniProt P04637). Briefly: TOX21_p53_BLA_p5_ratio: Tox21 HCT-116 p53 Agonism Beta-lactamase Assay, Ratio, Phase 5 (AID 2283599). In outline: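 HCT-116 cells carrying a p53-inducible beta-lactamase reporter were seeded at 4000 cells/well and dosed after 5 h with compound in DMSO (217-fold dilution). After 16 h at 37C, CCF4-AM substrate was added for 2 h, and the 460/530 nm emission ratio was scored as gain-of-signal versus DMSO.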

Assay [7] in a line: TOX21_p53_BLA_p5_viability: Viability Assessment in the Tox21 HCT-116 p53 Agonism Beta-lactamase Assay, Phase 5 (AID 2283600). In outline:
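Luciferase-coupled ATP quantitation of cells treated for 16 h (37C, 5% CO2) with test chemicals delivered in DMSO via a 217-fold dilution; 4000 cells/well; reagent incubated 30 min at room temperature before luminescence reading.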

In assay [8] the target is Cellular tumor antigen p53 (Homo sapiens) (UniProt P04637). Briefly: TOX21_p53_BLA_p4_ratio: Tox21 HCT-116 p53 Agonism Beta-lactamase Assay, Ratio, Phase 4 (AID 2283601). In outline:
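HCT116 cells carrying an inducible beta-lactamase reporter were plated at 4000 cells/well, rested 5 h, then exposed to compounds in DMSO (217-fold dilution) for 16 h at 37C. CCF4-AM substrate was loaded 2 h at room temperature; 460/530 nm emission ratio scored gain-of-signal versus DMSO.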

The structures appear in SMILES notation. Several values for one entry are separate records, joined by “and”; a condition that tells them apart may be missing. Equal entries are not always repeated. Records with an inconclusive call do not appear. A structure can be active in one record and inactive in another. Activity calls are given as the source filed them. Rule for the calls: active = hit-call score of the fitted dose curve at least 0.9, where 1 is the maximum; inconclusive = response in the unintended direction; inactive = score below 0.9.

Chain of Cellular tumor antigen p53 (Homo sapiens) (P04637 whole entry, looked up): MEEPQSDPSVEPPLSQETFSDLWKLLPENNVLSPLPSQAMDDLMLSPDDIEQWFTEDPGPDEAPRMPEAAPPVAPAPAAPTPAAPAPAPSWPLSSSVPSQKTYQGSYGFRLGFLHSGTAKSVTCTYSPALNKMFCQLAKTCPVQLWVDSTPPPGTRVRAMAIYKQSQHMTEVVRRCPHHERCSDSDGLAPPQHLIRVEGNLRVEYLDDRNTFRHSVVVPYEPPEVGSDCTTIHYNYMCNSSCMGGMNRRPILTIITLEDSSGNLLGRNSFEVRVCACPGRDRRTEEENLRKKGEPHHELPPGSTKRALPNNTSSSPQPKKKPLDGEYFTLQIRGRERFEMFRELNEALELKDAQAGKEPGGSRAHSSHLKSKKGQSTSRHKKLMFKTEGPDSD

In the case of `C[C@@H](O)[C@H]1C(=O)N2C(C(=O)O)=C(SCCN=CN)C[C@H]12`, the compound was called inactive in assay [1], in assay [2], in assay [3], in assay [4], in assay [5] and in assay [6].
Regarding `C[N+]1(CC2COC(c3ccccc3)(c3ccccc3)O2)CCCCC1` (stereo not drawn), the compound was called inactive in assay [1], in assay [2], in assay [3], in assay [4] and in assay [5].
As a reminder, the AC50 is the midpoint of the concentration-response curve, whichever way the signal moves. In the case of `C#C[C@]1(OC(C)=O)CC[C@H]2[C@@H]3CCC4=C[C@@H](OC(C)=O)CC[C@@H]4[C@H]3CC[C@@]21C`, the AC50 is 36.9 µM (active) and 34.4 µM (active) in assay [1]; 37.3 µM (active) in assay [3]; 43 µM (active) in assay [6]; 36.7 µM (active) in assay [7]. In addition, the result in assay [2], in assay [3], in assay [4], in assay [5], in assay [6] and in assay [7] was inactive. In assay [8], the result was inactive.
`O=C(CCCCCCC(=O)Nc1ccccc1)NO`: the result in assay [1], in assay [3], in assay [4] and in assay [7] was inactive. Also, the AC50 in assay [2] was 420 nM (active) and 686 nM (active); in assay [4], 0.874 µM (active); in assay [5], 4.47 µM (active) and 7.11 µM (active); in assay [6] it was 1.08 µM (active) and 842 nM (active); in assay [8], 904 nM (active) and 534 nM (active).
For the compound `Cc1c(C)c2c(c(C)c1OC(=O)CCC(=O)O)CC[C@@](C)(CCC[C@H](C)CCC[C@H](C)CCCC(C)C)O2`, the outcome in assay [1], in assay [2], in assay [4], in assay [5], in assay [6] and in assay [7] was inactive. The result in assay [8] was inactive. In addition, the AC50 is 46.5 µM (active) and 41.2 µM (active) in assay [3]; 67.7 µM (active) in assay [4].
Take `NNCCc1ccccc1`: the call in assay [1], in assay [2], in assay [3], in assay [4], in assay [5] and in assay [6] was inactive. Besides, the result in assay [7] and in assay [8] was inactive. Moreover, the AC50 in assay [5] is 74.1 µM (active).
As for `CC(COc1ccccc1)N(CCCl)Cc1ccccc1` (stereo not drawn), the result in assay [1], in assay [2], in assay [3], in assay [4], in assay [5] and in assay [6] was inactive. Moreover, the compound was called inactive in assay [7] and in assay [8]. Moreover, the AC50 in assay [3] is 54.6 µM (active) and 79.1 µM (active); in assay [4] it was 23.1 µM (active).
Consider `NC[C@H]1O[C@H](O[C@H]2[C@H](O)[C@@H](O[C@H]3O[C@H](CO)[C@@H](O)[C@H](N)[C@H]3O)[C@H](N)C[C@@H]2N)[C@H](O)[C@@H](O)[C@@H]1O`, for which the result in assay [1], in assay [2], in assay [3], in assay [4], in assay [5] and in assay [7] was inactive. In addition, the result in assay [8] was inactive. In addition, the values for the half-maximal activity concentration (AC50) in assay [2] and in assay [6] were 3.79 µM (active) and 3.34 µM (active), respectively.
As to `CCOC(=O)c1ccc(OCCN2C[C@H](O)[C@@H](O)[C@H](O)[C@H]2CO)cc1`, the result in assay [1], in assay [2] and in assay [3] was inactive.
With `C=Cc1ccc(S(=O)(=O)O)cc1`, the compound was called inactive in assay [1], in assay [2], in assay [3], in assay [4], in assay [5] and in assay [6]. Besides, the result in assay [7] and in assay [8] was inactive. For the same compound, in assay [5], the AC50 is 46.1 µM (active).
In the case of `CCCCCCCCCCCCCCC(=O)O`, the outcome in assay [1], in assay [2], in assay [3], in assay [4], in assay [5] and in assay [6] was inactive. Also, the result in assay [7] was inactive.
Turning to `CCOC(=O)c1cc(-c2ccccc2)nc2ccc(C)cc12`, the compound was classed as inactive in assay [1], in assay [2], in assay [3], in assay [4], in assay [5] and in assay [6]. Moreover, the compound was classed as inactive in assay [7].
`CC(C)c1ccc2oc3nc(N)c(C(=O)O)cc3c(=O)c2c1`: the compound was called inactive in assay [1], in assay [2], in assay [3], in assay [4], in assay [5] and in assay [6]. Also, in assay [7], the compound was called inactive.
`Nc1nc(Cl)nc2c1ncn2[C@@H]1O[C@H](CO)[C@@H](O)[C@@H]1F`: the result in assay [1], in assay [3], in assay [5] and in assay [7] was inactive. The AC50 in assay [2] is 0.119 µM (active); in assay [4], 0.117 µM (active); in assay [6], 0.112 µM (active).

(Values after PubChem BioAssay (EPA / NIEHS).)
